The structures appear in SMILES notation. Several values for one entry are separate records, joined by “and”; a condition that tells them apart may be missing. Equal values may be shown once. Hit rate of the full screen: of about 190,000 compounds, about 6,900 (3.6%) were called active. The sample as a whole holds a higher share of actives than the screen did. Values without a mark were called inactive. No stated cut-off is given here; in the data, active means inhibition above about 50%; inactive means the rest.

The results in this text go back to PubChem BioAssay AID1671202 (University of Kansas High Throughput Screening Laboratory, 2021).

Chain of Huntingtin (Homo sapiens) (P42858 whole entry, looked up, stated change not applied): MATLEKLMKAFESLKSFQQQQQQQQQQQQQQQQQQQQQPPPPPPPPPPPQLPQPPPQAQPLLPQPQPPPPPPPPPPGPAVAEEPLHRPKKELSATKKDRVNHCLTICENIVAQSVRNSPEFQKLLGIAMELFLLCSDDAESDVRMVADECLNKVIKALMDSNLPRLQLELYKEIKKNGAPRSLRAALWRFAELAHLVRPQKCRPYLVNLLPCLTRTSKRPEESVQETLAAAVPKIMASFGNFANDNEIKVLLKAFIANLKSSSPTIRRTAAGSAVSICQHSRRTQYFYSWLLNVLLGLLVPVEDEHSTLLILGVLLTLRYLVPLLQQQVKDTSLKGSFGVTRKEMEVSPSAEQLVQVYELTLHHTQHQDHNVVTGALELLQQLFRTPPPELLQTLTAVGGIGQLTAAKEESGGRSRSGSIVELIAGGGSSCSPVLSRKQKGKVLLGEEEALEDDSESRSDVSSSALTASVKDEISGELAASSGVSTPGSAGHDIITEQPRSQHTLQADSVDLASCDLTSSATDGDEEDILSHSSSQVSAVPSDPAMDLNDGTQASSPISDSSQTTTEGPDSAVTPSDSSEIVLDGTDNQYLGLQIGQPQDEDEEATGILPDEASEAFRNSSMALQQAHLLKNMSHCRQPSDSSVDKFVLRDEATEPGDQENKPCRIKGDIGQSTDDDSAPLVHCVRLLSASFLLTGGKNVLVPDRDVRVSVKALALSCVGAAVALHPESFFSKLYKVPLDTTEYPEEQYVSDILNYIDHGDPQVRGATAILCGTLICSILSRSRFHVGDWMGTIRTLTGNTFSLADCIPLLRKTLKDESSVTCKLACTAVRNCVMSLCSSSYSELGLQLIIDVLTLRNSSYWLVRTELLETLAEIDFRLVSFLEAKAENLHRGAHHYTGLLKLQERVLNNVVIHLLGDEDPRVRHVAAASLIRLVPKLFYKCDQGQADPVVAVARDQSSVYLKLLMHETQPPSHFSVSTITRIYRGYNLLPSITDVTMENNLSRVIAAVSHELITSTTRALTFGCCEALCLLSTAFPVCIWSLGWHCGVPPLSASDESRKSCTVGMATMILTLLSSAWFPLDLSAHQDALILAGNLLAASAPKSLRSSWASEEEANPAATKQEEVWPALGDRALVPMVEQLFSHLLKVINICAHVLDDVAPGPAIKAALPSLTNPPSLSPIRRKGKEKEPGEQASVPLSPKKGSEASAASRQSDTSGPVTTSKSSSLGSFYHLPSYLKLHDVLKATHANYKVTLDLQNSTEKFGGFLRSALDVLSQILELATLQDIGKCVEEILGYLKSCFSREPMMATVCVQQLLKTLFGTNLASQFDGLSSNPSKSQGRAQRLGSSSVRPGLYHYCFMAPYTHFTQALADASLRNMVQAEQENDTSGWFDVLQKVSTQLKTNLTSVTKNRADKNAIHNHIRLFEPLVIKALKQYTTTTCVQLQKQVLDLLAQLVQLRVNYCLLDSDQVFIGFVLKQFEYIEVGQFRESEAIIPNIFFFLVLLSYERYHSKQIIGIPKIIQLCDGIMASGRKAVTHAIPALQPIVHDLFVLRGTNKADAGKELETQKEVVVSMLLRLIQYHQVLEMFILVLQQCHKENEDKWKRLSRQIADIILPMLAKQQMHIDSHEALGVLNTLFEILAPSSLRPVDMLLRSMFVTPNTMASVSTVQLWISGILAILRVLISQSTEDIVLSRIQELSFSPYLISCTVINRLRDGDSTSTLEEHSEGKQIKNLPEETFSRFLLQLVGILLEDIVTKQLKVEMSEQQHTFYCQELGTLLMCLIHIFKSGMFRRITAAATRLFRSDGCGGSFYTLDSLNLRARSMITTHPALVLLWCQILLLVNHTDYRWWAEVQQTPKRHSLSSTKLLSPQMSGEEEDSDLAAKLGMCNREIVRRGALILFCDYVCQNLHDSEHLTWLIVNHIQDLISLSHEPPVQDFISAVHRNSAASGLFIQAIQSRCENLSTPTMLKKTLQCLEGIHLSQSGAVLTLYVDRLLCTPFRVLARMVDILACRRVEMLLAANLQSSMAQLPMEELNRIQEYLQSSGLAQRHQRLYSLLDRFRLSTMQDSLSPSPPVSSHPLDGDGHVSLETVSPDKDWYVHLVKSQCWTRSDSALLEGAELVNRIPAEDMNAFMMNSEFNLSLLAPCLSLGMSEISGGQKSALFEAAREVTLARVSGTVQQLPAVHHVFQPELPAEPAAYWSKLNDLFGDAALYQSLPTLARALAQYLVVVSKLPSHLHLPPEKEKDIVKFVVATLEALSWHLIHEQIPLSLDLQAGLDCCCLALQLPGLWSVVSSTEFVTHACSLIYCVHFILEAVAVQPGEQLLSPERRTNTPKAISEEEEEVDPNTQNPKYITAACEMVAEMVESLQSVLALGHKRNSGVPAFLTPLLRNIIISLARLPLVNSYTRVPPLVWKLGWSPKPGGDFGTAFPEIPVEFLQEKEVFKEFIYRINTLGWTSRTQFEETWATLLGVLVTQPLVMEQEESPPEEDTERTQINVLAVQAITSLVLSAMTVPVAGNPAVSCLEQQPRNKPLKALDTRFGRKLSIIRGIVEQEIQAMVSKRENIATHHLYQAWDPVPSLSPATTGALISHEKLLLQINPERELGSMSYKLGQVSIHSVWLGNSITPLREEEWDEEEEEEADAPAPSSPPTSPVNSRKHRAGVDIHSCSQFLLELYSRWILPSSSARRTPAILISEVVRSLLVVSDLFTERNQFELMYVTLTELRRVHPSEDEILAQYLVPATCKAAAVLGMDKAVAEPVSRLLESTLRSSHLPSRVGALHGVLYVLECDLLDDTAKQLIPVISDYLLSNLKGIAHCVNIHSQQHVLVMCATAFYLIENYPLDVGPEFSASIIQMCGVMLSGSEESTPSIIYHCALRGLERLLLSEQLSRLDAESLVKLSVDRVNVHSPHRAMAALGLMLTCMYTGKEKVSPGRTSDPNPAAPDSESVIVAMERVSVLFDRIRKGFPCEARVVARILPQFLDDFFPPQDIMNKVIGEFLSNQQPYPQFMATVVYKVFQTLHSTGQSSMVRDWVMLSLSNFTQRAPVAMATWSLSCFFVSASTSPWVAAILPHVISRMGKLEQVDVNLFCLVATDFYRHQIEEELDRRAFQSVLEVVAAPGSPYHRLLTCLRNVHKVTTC

The experiment has as its target Huntingtin (Homo sapiens) (UniProt P42858). The experiment is described as follows: mutant huntingtin-calmodulin interaction inhibitors – biochemical, AlphaScreen, primary screen (AID 1671202).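 Further: 0% = both proteins with DMSO and 100% = one protein alone.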 The note with it: AlphaScreen His-mHTT/GST-CaM binding, luminescence; at 15 µM, hits give high values. A general note: Alpha assays give light when donor and acceptor beads are brought close together.
Regarding `O=C(Nc1ccc(Cl)cc1)c1ccc(N2CC3CC(C2)c2cccc(=O)n2C3)c([N+](=O)[O-])c1` (stereo unspecified), the inhibition (usually the drop in the measured response relative to a control, in per cent) is 6%. To `Cc1ccc(C2Oc3ccccc3C3CC(c4cccs4)=NN32)o1` (stereo unspecified) belongs 63% (active). On to `COc1ccc(CNC(=O)C(=O)Nc2ccc(OC)cc2)cc1`, for which the inhibition is -2.2%. Take `N#C/C(=C\c1ccccc1F)c1nc(-c2cccc([N+](=O)[O-])c2)cs1`: the inhibition is 5.7%. Take `CC1=NN(c2ccc(Cl)cc2Cl)C(=O)/C1=C/c1ccc(Cl)cc1`: the inhibition is 27%. As to `COc1cccc(-c2nc(C3CCN(S(=O)(=O)c4ccccc4F)CC3)no2)c1`, the inhibition is -3.26%. As to `O=C1CC(O)(C(F)(F)F)Oc2ccc(Cl)cc21` (stereo unspecified), the inhibition was 0%. For `Cc1cccc(NC(=O)c2cc(F)ccc2F)n1`, the inhibition is -3%. In the case of `CCCCCCOc1ccc(NC(=O)CC2SC(=N)NC2=O)cc1` (stereo unspecified), the inhibition is 1%. Turning to `COc1ccc(C2CC(O)(C#Cc3ccccc3)C(C)C(c3ccc(OC)cc3)N2)cc1` (stereo unspecified), the inhibition was 100% (active).

On to `Cc1ccc(C(=O)Nc2ccc(N(C)C)cc2)cc1C`, for which the inhibition was 59.4% (active).

Regarding `O=C1c2ccccc2C(=O)c2c1ccc(Cl)c2NC(=O)C(F)(F)F`, the inhibition was 18%. Turning to `CCOC(=O)N1CCC2(CC1)N=C(c1ccccc1O)CC(c1ccc(F)c(Cl)c1)N2` (stereo unspecified), the inhibition is 51.8% (active). Consider `O=C(NCc1[nH]nc2ccccc12)c1ccc(Br)o1`, for which the inhibition was -1.8%.

Turning to `CC(=O)c1cccc(N=Cc2cc([N+](=O)[O-])ccc2O)c1`, the inhibition was 6%. Turning to `COc1ccc(NC(=O)CN2C(=O)C(c3ccccc3)=NC23CCCCCC3)cc1OC`, the inhibition is -0.13%. Take `O=C1NN=C(c2ccccc2)/C1=C/c1ccc(-c2ccc(Cl)cc2)o1`: the inhibition is 61% (active). Regarding `COc1ccc(C2CC(=O)C3=C(C2)Nc2ccccc2NC3c2cc(F)ccc2F)cc1` (stereo unspecified), the inhibition is 23%. For `CC(C)C1(CCN(Cc2ccc3c(c2)OCO3)C(=O)c2ccco2)CCOC(C)(C)C1` (stereo unspecified), the inhibition was -2.26%. On to `CCOc1cc(/C=C2\C(=O)ON=C2C)cc(Br)c1OCc1ccccc1F`, for which the inhibition is 51% (active). Next, `CCCCN1C(=O)C(C)(C(=O)Nc2cccc(OC)c2)Oc2cccnc21` (stereo unspecified): 4.7%; `Cn1nccc1C(=O)N1CCCC1c1cccc(F)c1` (stereo unspecified): -3.94%; `Cc1ccn2c(-c3csc(Nc4ccc(C(=O)O)cc4)n3)c(C)nc2c1`: -2%.

As for `CC(C)c1ccc(C2N3CC4(C)CN2CC(C)(C3)C4O)cc1` (stereo unspecified), the inhibition was -5% and 3.2%. For the molecule `CCCn1ncc(N2CCC(C(=O)NCCCN3CCOCC3)CC2)cc1=O`, the inhibition is -2.54%. As to `CN(C)c1ccc(Br)c([N+](=O)[O-])c1`, the inhibition is 14.9%.

For `COc1ccc(CNc2ccc3c(c2)CCC3)cc1OC`, the inhibition is 62.8% (active).

In the case of `Cc1ccc(NC(=O)c2cnn3c2NC(c2ccco2)CC3C(F)(F)F)cc1C` (stereo unspecified), the inhibition is -4%. To `CN(C)C(=O)c1cnn(-c2ccccc2)c1-n1cccc1` belongs 2.9%. `CC(C)CNC(=O)C(=O)NCC(c1ccco1)S(=O)(=O)c1cccs1` (stereo unspecified): the inhibition was -9.6%. In the case of `COc1cccc(C=C2Oc3c(ccc(O)c3CN3CCCCC3C)C2=O)c1OC` (stereo unspecified), the inhibition was 15.7%. `Cc1[nH]c(=O)[nH]c(=O)c1S(=O)(=O)Nc1ccccn1`: the inhibition was -4%. To `Cc1ccc(C)c(N=c2oc3ccccc3cc2C(=O)Nc2nccs2)c1` belongs -4%; to `CC1CCN(c2ccc([N+](=O)[O-])c(SCCO)c2)CC1`, 24%.

With `Cc1[nH]nc(-c2ccsc2)c1NC(=O)Cc1ccccc1`, the inhibition was -4%. As for `O=C(c1ccc(C(F)(F)F)cc1)N1CCC(=O)N([C@H](COCc2ccccc2)Cc2ccccc2)CC1`, the inhibition is 99.4% (active). Next, `C[C@H]1CN(c2ccc(Br)cc2)C(=O)[C@@H]1CC(=O)Nc1ccc(Br)cc1`: 2.2%. Next, `CSCCC(NS(=O)(=O)c1cccs1)C(=O)O` (stereo unspecified): -3.2%; `O=C(NCc1ccc2c(c1)OCO2)C1CCc2sc(C(=O)N3CCOCC3)cc2C1` (stereo unspecified): -0.39%; `O=C(Nc1ccccc1-c1nc2ccccc2[nH]1)c1ccccc1Cl`: 45.7%. Regarding `O=C(c1ccc([N+](=O)[O-])cc1)N1CCN(c2cccc(Cl)c2)CC1`, the inhibition was 13.1%. For `CN(C(=O)c1ccccn1)C1(C(=O)NC2CCCC2)CCCCC1`, the inhibition was -4%. Turning to `COC(=O)c1ccc(Cl)cc1NC(=O)N1CCOc2ccccc21`, the inhibition is -2.93%.

As to `Cc1ccccc1N1CCN(C/C=C/c2ccccc2[N+](=O)[O-])CC1`, the inhibition was 35.9%. `COc1cccc(N2CCN(C(=O)c3cccs3)C(C)C2=O)c1` (stereo unspecified): the inhibition is -6.9%. In the case of `Cc1ccc(NC(=O)c2ccc(Cl)c(Cl)c2)nc1`, the inhibition is -13.9% and -7%.

Consider `CCOc1cc(/C=C2\C(=O)NC(=O)N(c3ccc(Br)cc3)C2=O)ccc1O`, for which the inhibition was 5%. Next, `COc1ccc(C(=O)N2CCC(c3nc(CNC(=O)C4CCC4)cs3)CC2)cc1`: 5.04%; `CC(=O)c1c(C(C)=O)c(C)n(Cc2ccco2)c1C`: 1.2%; `CCCc1ccc(OCC(=O)c2ccc(O)c(C)c2O)cc1`: 80.4% (active).

Turning to `Cc1ccc2c(c1)CCN1C(=O)CN(S(=O)(=O)c3cccc(Cl)c3C)CC21` (stereo unspecified), the inhibition is 61.2% (active). On to `O=C(Nc1ccc(N2CCN(C(=O)C3CCCC3)CC2)nc1)c1ccc(F)cc1F`, for which the inhibition was 1.5%. Regarding `CCC(=O)NCc1csc(C2CCCN(C(=O)C(C)(C)C)C2)n1` (stereo unspecified), the inhibition was 1.52%. Take `CC(=O)N1CCc2cc(N3CC(C(=O)Nc4cccc(F)c4)CC3=O)ccc21` (stereo unspecified): the inhibition is 90.3% (active). Turning to `COc1ccc(C(CCN2CCOCC2)c2c(OC)cc(OC)c3c2OC(=O)CC3c2ccc(OC)cc2)cc1` (stereo unspecified), the inhibition was 71.6% (active). For the molecule `CNC(=O)N1CCc2nc3cc(-c4ccc(OC)cc4)[nH]n3c(=O)c2C1`, the inhibition was 9.34%. Next, `CCN(CC)S(=O)(=O)N(CC(=O)NC(C)(C)C)Cc1ccc(F)cc1`: -4%; `CCCNC(=O)c1nn2c(c1Cl)NC(c1ccc(Cl)cc1)CC2C(F)(F)F` (stereo unspecified): 9%; `COc1ccc(C2=NC(c3ccncc3)=Nc3ccc(Br)cc3N2)cc1`: 50.3% (active).

Regarding `CC1C(=O)N(c2ccccc2-c2ccccc2)CCN1C(=O)C1CCCC1` (stereo unspecified), the inhibition was 3.1%. Consider `O=C(c1ccc(C(F)(F)F)cc1)N1CCN(c2nc(CN3CCCC3)cs2)CC1`, for which the inhibition is 1.28%.
